“And” between values parts separate entries of the source, which are not always exact repeats. Equal entries are not always repeated. In all, about 5,500 compounds went through this assay and about 2,000 (36%) were called active. Not shown: some 18% with an inconclusive outcome. No stated cut-off is given here; in the data, active means normalized growth mostly below about 0.91 (no sharp cut-off); inconclusive means no clear call, values can overlap the other calls; inactive means mostly above about 0.92. The list shows a part of the results.
Assay: chemical genetic growth profiling, strain panel (AID 1159580);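 further: tested at 20 µM; growth read once vehicle control cultures reached saturation at 30 °C; 1 = growth at the plate median or of vehicle wells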
Conditions: S. cerevisiae deletion strains, growth OD

Measured: normalized growth

O=c1cc(-c2ccc(O)cc2)oc2cc(O[C@@H]3O[C@H](CO)[C@@H](O)[C@H](O)[C@H]3O)cc(O)c12
inactive: locus YAL021C, strain ccr4, stronger effect = lower value 0.975 | locus YAL026C, strain drs2, stronger effect = lower value 1.02 | locus YAL030W, strain snc1, stronger effect = lower value 1.01 | locus YBL061C, strain skt5, stronger effect = lower value 1.01 | locus YBR009C, strain hhf1, stronger effect = lower value 0.995 | locus YBR021W, strain FUR4, stronger effect = lower value 0.953 | locus YBR023C, strain chs3, stronger effect = lower value 0.995 | locus YBR171W, strain sec66, stronger effect = lower value 1.02 | locus YBR229C, strain ROT2, stronger effect = lower value 0.983 | locus YBR231C, strain swc5, stronger effect = lower value 1.04 | locus YBR279W, strain paf1, stronger effect = lower value 1 | locus YCL011C, strain gbp2, stronger effect = lower value 0.992 | locus YCL016C, strain dcc1, stronger effect = lower value 0.983 | locus YCL029C, strain bik1, stronger effect = lower value 0.973 | locus YCL069W, strain vba3, stronger effect = lower value 1 | locus YCR088W, strain abp1, stronger effect = lower value 1 | locus YDL005C, strain med2, stronger effect = lower value 1.03 | locus YDL035C, strain GPR1, stronger effect = lower value 0.999 | locus YDL040C, strain nat1, stronger effect = lower value 0.998 | locus YDL074C, strain BRE1, stronger effect = lower value 0.974 | locus YDL101C, strain DUN1, stronger effect = lower value 0.986 | locus YDL185W, strain tfp1, stronger effect = lower value 0.968 | locus YDL192W, strain arf1, stronger effect = lower value 0.976 | locus YDR001C, strain nth1, stronger effect = lower value 1.01 | locus YDR069C, strain doa4, stronger effect = lower value 1.01 | locus YDR101C, strain arx1, stronger effect = lower value 0.981 | locus YDR137W, strain rgp1, stronger effect = lower value 1.01 | locus YDR150W, strain NUM1, stronger effect = lower value 0.988 | locus YDR159W, strain sac3, stronger effect = lower value 1.06 | locus YDR162C, strain NBP2, stronger effect = lower value 1.02 | locus YDR195W, strain ref2 1.01 | locus YDR297W, strain sur2, stronger effect = lower value 1.02 | locus YDR318W, strain mcm21, stronger effect = lower value 0.986 | locus YDR334W, strain swr1, stronger effect = lower value 1.01 | locus YDR335W, strain msn5, stronger effect = lower value 1 | locus YDR388W, stronger effect = lower value 0.973 | locus YDR392W, strain spt3, stronger effect = lower value 0.935 | locus YDR502C, strain sam2, stronger effect = lower value 0.982 | locus YEL003W, strain gim4, stronger effect = lower value 1.02 | locus YEL037C, strain rad23, stronger effect = lower value 1.01 | locus YEL061C, strain CIN8 (second series), stronger effect = lower value 1 | locus YEL061C, strain CIN8, stronger effect = lower value 0.99 | locus YER015W, strain faa2, stronger effect = lower value 0.993 | locus YER016W, strain bim1, stronger effect = lower value 1.01 | locus YER110C, stronger effect = lower value 0.995 | locus YER111C, strain swi4, stronger effect = lower value 1.01 | locus YER155C, strain BEM2 (second series), stronger effect = lower value 1.05 | locus YER155C, strain BEM2, stronger effect = lower value 0.98 | locus YER167W, strain BCK2, stronger effect = lower value 0.967 | locus YFR010W, strain ubp6, stronger effect = lower value 1.02 | locus YGL078C, strain dbp3, stronger effect = lower value 0.984 | locus YGL086W, strain mad1, stronger effect = lower value 0.978 | locus YGL167C, strain pmr1, stronger effect = lower value 1 | locus YGL173C, strain kem1, stronger effect = lower value 1.03 | locus YGL227W, strain vid30, stronger effect = lower value 1.01 | locus YGL240W, strain doc1, stronger effect = lower value 1.02 | locus YGL248W, strain PDE1, stronger effect = lower value 1 | locus YGL253W, strain hxk2, stronger effect = lower value 1.01 | locus YGR078C, strain PAC10, stronger effect = lower value 0.999 | locus YGR135W, strain pre9, stronger effect = lower value 0.973 | locus YGR252W, strain gcn5, stronger effect = lower value 0.974 | locus YHR013C, strain ard1, stronger effect = lower value 0.994 | locus YHR027C, strain rpn1, stronger effect = lower value 1.01 | locus YHR030C, strain SLT2, stronger effect = lower value 0.986 and 1.05 | locus YHR079C, strain IRE1 (second series), stronger effect = lower value 0.971 | locus YHR079C, strain IRE1, stronger effect = lower value 1.03 | locus YHR094C, strain hxt1, stronger effect = lower value 0.972 | locus YHR129C, strain ARP1, stronger effect = lower value 0.988 | locus YHR142W, strain chs7, stronger effect = lower value 1 | locus YHR200W, strain rpn10, stronger effect = lower value 0.957 | locus YIL066C, strain RNR3, stronger effect = lower value 0.979 | locus YIL073C, strain SPO22, stronger effect = lower value 0.969 | locus YIL125W, strain kgd1, stronger effect = lower value 0.974 | locus YIR030C, strain dcg1, stronger effect = lower value 0.987 | locus YJL092W, strain hpr5, stronger effect = lower value 1 | locus YJL095W, strain BCK1 (second series), stronger effect = lower value 1.02 | locus YJL095W, strain BCK1, stronger effect = lower value 1.02 | locus YJL115W, strain asf1, stronger effect = lower value 1.01 | locus YJL129C, strain trk1, stronger effect = lower value 1 | locus YJL134W, strain LCB3, stronger effect = lower value 0.983 | locus YJL154C, strain vps35, stronger effect = lower value 1.01 | locus YJL164C, strain tpk1, stronger effect = lower value 0.979 | locus YJL166W, strain qcr8, stronger effect = lower value 1.01 | locus YJL168C, strain set2, stronger effect = lower value 0.995 | locus YJL187C, strain SWE1 (second series), stronger effect = lower value 0.998 | locus YJR043C, strain POL32, stronger effect = lower value 0.995 | locus YJR066W, strain TOR1, stronger effect = lower value 0.998

Source: PubChem BioAssay AID1159580 (chemical genetic matrix, 2015)
